# Experimental data reported in the supplement of paper PMC6555819.
# System: PPARg homodimer (NR concentration 180 nM)
# Assay: PBM binding z-score (relative to random genomic background probes); higher = stronger binding; sequences stand for … in GC…GCGATTGACAGCGTAGAATGAAGG
# How it was run: (§1)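 Custom Agilent 4×180K protein-binding microarrays carried double-stranded probes, each with a 34-nt variable region. These regions held direct-repeat seeds, single-nucleotide variants, half-site ablations and random human genomic background sequences. Ligand-free nuclear receptor dimers were incubated on the arrays for 1 h, antibodies against each partner (one per run) detected binding, and scanned fluorescence was regression-normalized. Binding z-scores take the random background probes as reference.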
row,Sequence,PBM binding z-score
1,TATACAGGGTCAAAGGCCACAGTACGAATGTCGA,3.1
2,GATACAGGGTCAGCTAGAGCCCAGAGTATGGAAA,1.06
3,TATACAGGGACAAAGGCCAGAGTACGAATGTCGA,0.776
4,TCGAGTAGGTTAGGGGCATTGAGAATGGCGTCGA,1.3
5,CCTCGGAGGACAGAAGGTCAGAGCTGTCCGCTTT,1.06
6,CGTCCAAGGTCATAGGAGGTCCGTGAAGACAGAT,3.87
7,AGTCAAAGTCCACTAGGTAACGTAAGATTCAGCT,0.527
8,CCTTACGGGTCACGAGGTTATAGAACGACGAGCG,2.71
9,TGAATGAGGTTATAAGAACAGGGAACGTTGCAAA,0.709
10,CGAACTACGTCATTGACAGGACAGTGAATAGTAA,0.0858
11,ATACCAAGGTGATCGTGAGGTGGTTGATACTAAC,0.0507
12,TCTAGTTGCTCACGGAGGTCACACACGACGGGTA,2.53
13,CCTCGGGGGACAACAGGAGGTCAGAGCTGCCAGA,1.34
14,CTCGAAAGGTCGGTTGAGGTGAGTATTCGGATAA,1.02
15,TAGCCTAGGTCATATCGGGCCAGTATACGCTATA,0.54
16,AGAACGAGGGCACGCTGAGTTGTTAGCAGAGTAG,-0.208
17,ACAGACTGGTGATGAAGGTAACTCAGGCTATCAT,-0.6
18,CTCGAAAGGTCGTGCTCAGGTGAGTCTACCAAAC,1.24
19,AGAACGAGGGCACGCTGAGTTGACAGCAGAGTAG,0.462
20,ACTAGCAAGCCAAGTTTGGGTCACTCAAACAAAG,-0.225

row,Sequence,PBM binding z-score
1,CCTTACGGCTCAAGGTTATAGCACGGGTGGTACG,0.358
2,CCTATTAGTTGACCATAAGGGCTACCGAAGCTCG,1.99
3,CGAACTAGGTCAAGGAAAGTGAATCTCCGCACGC,1.22
4,TGTCAAAGTTCAAAGGTAACGTAAGTATCCACAC,2.16
5,GCTGCTAGGTCAACTGATGGTCAGCCAAAGCTCG,1.57
6,CATGCAGGGTCAGCTAGGCCAGAGTAGGGACGGC,0.728
7,TCATGTAGATCAACAGGAGGTTAAGAAAGATCGA,-0.00792
8,TTACCAAGGAGAAAGGTCGTTGATGCACGCCTTG,0.653
9,AGTTAAAGTTCATCTAGGTAACGTAAGATATGCT,2.77
10,CGAACTAGGTCATTGACAGGCCAGTGAATAGTAA,1.29
11,GCTGCTAGGTCAACTGATGGTCAGGTAAAGCTCG,2.17
12,TCTAGCAGGCCAGAGGGTCACACAAGAGGTACGG,1.57
13,ATATGTCGGTTAGCTGGGGTCATTCAGACTAGGC,1.85
14,TCATATAGGTAATTCAGGTGAAAGTCGGCATCTA,1.41
15,CCTCGAAGGACAGAAGGTCAGAGCTGTCCGCTTT,1.14
16,TGAATGATGTTAAAGATCAGGGAACGTGGCGTCG,0.216
17,TCCTATAGGTAATACAGGTGAAAGTCGGCATCTA,0.164
18,ACTAGCAGGCCAAGTTGGGGTCACTCAAACAAAG,2.25
19,CGTCCAAGGTCATAGGAGGGCAGTGAAGACAGAT,2.4
20,ATCTAAAGGTCGACGAGGTGAGTATACACCGTTT,1.81

# System: PXR:RXRa (NR concentration 270 nM, RXRa partner concentration 90 nM)
# Assay: as above
# How it was run: as §1
row,Sequence,PBM binding z-score
1,TATACAGGGTCAAAGGCCACAGTACGAATGTCGA,4.85
2,GATACAGGGTCAGCTAGAGCCCAGAGTATGGAAA,1.83
3,TATACAGGGACAAAGGCCAGAGTACGAATGTCGA,0.0293
4,TCGAGTAGGTTAGGGGCATTGAGAATGGCGTCGA,0.449
5,CCTCGGAGGACAGAAGGTCAGAGCTGTCCGCTTT,1.35
6,CGTCCAAGGTCATAGGAGGTCCGTGAAGACAGAT,4.93
7,AGTCAAAGTCCACTAGGTAACGTAAGATTCAGCT,-0.372
8,CCTTACGGGTCACGAGGTTATAGAACGACGAGCG,4.54
9,TGAATGAGGTTATAAGAACAGGGAACGTTGCAAA,0.563
10,CGAACTACGTCATTGACAGGACAGTGAATAGTAA,-0.217
11,ATACCAAGGTGATCGTGAGGTGGTTGATACTAAC,0.417
12,TCTAGTTGCTCACGGAGGTCACACACGACGGGTA,4
13,CCTCGGGGGACAACAGGAGGTCAGAGCTGCCAGA,2.74
14,CTCGAAAGGTCGGTTGAGGTGAGTATTCGGATAA,3.05
15,TAGCCTAGGTCATATCGGGCCAGTATACGCTATA,2.18
16,AGAACGAGGGCACGCTGAGTTGTTAGCAGAGTAG,0.851
17,ACAGACTGGTGATGAAGGTAACTCAGGCTATCAT,-0.651
18,CTCGAAAGGTCGTGCTCAGGTGAGTCTACCAAAC,3.07
19,AGAACGAGGGCACGCTGAGTTGACAGCAGAGTAG,1.46
20,ACTAGCAAGCCAAGTTTGGGTCACTCAAACAAAG,0.253

row,Sequence,PBM binding z-score
1,CCTTACGGCTCAAGGTTATAGCACGGGTGGTACG,0.204
2,CCTATTAGTTGACCATAAGGGCTACCGAAGCTCG,0.0462
3,CGAACTAGGTCAAGGAAAGTGAATCTCCGCACGC,0.813
4,TGTCAAAGTTCAAAGGTAACGTAAGTATCCACAC,5.77
5,GCTGCTAGGTCAACTGATGGTCAGCCAAAGCTCG,1.39
6,CATGCAGGGTCAGCTAGGCCAGAGTAGGGACGGC,2.2
7,TCATGTAGATCAACAGGAGGTTAAGAAAGATCGA,0.814
8,TTACCAAGGAGAAAGGTCGTTGATGCACGCCTTG,1.82
9,AGTTAAAGTTCATCTAGGTAACGTAAGATATGCT,4.75
10,CGAACTAGGTCATTGACAGGCCAGTGAATAGTAA,1.34
11,GCTGCTAGGTCAACTGATGGTCAGGTAAAGCTCG,1.83
12,TCTAGCAGGCCAGAGGGTCACACAAGAGGTACGG,2.37
13,ATATGTCGGTTAGCTGGGGTCATTCAGACTAGGC,5.49
14,TCATATAGGTAATTCAGGTGAAAGTCGGCATCTA,0.703
15,CCTCGAAGGACAGAAGGTCAGAGCTGTCCGCTTT,1.08
16,TGAATGATGTTAAAGATCAGGGAACGTGGCGTCG,-0.226
17,TCCTATAGGTAATACAGGTGAAAGTCGGCATCTA,0.43
18,ACTAGCAGGCCAAGTTGGGGTCACTCAAACAAAG,5.29
19,CGTCCAAGGTCATAGGAGGGCAGTGAAGACAGAT,6.12
20,ATCTAAAGGTCGACGAGGTGAGTATACACCGTTT,3.26
